Bioassay records (PubChem BioAssay)
An excerpt weighted towards active compounds, which were near 7.3% of everything screened.
NPC1 promoter act: NPC1 promoter activation; Potency, µM (top dose mostly 9.22 µM), for the others: top-dose activation, usual class: activators; actives 2.4% (n = 320,000); Huh7 NPC1 promoter luciferase reporter, 24 h; AID 485313; further: % of control where 0% means no effect; nearly all actives have a fitted effect of over 60% in size
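Luminescence read-out of NPC1 promoter-driven luciferase in stably transfected Huh7 cells; compounds delivered in DMSO and left 24 h at 37C, 5% CO2, qHTS titration format.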
Rab9 prom act: activates the Rab9 promoter; Huh7 Rab9 promoter-luciferase reporter, luminescence, 24 h; Potency, µM (titrated, usually from 9.22 µM), for inactives: at the highest dose activation, negative = inhibition, most hits filed as activators; actives 2.8% (n = 320,000); further: % of control where 0% means no effect; nearly all actives have a fitted effect of over 60% in size
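Huh7 cells stably carrying Rab9 promoter–luciferase reporter, plated 1500 cells/well, compound added after 2 h and incubated 24 h at 37 °C; luciferase luminescence then read after 10 min with detection reagent.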
SMN2 splice up: enhancers of SMN2 splice variant expression | actives 2.8% (n = 210,000) | AID 1458 | Potency, µM (titrated, usually from 46.1 µM), for inactives: at the top dose activity change, positive = activation, most hits filed as activators | HEK293 SMN2-luciferase splicing reporter, luminescence, 30-36 h; further: % of control where 0% means no effect; nearly all actives have a fitted effect of over 55% in size
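qHTS luciferase splicing reporter: luminescence rises when SMN2 exon 7 is included in transfected HEK293 cells. Compound exposure lasted 30-36 h at 37C, with 4.5 mM final sodium butyrate as control, followed by a ONE-Glo read.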
KinaseGlo FLuc: blocks Kinase-Glo luciferase, a counter-screen artifact. actives 0.28% (n = 200,000). Q27757. Kinase-Glo luciferase, ATP luminescence, 8 min. Potency, µM (top dose mostly 38.3 µM), without a hit: at the highest dose activity change, negative = inhibition, most hits filed as inhibitors; further: on the % scale 0 is the no-effect control and ±100 the full control effect; nearly all actives have a fitted effect of over 60% in size
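Substrate mix (final 50 mM imidazole pH 7.2, 50 mM KCl, 7 mM MgCl2, 10 uM ATP, 0.01% Tween 20, 0.05% BSA) plus pin-tool compound, then Kinase-Glo detection mix; 8 min ambient, luminescence read.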
ELG1 genotoxic: induces genotoxicity in HEK293T cells with luciferase-tagged ELG1; HEK293T ELG1-luciferase reporter, luminescence, 16 h; Potency, µM (titrated, usually from 46 µM), inactives show at the top dose activity change, positive = activation, most hits filed as activators; actives 1.3% (n = 330,000); AID 504466; further: % of control where 0% means no effect; nearly all actives have a fitted effect of over 60% in size
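Reporter readout depends on ELG1 protein level, which increases with genetic stress. After 16 hr compound exposure at 37 °C, luciferase activity was quantified using ONE-Glo.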
FLuc counter: firefly luciferase modulation, counter-screen for miR-21 project; P08659; purified FLuc, Km substrates, luminescence inhibition; Potency, µM (doses to about 57.5 µM), for inactives: top-dose activity change, negative = inhibition, hits mostly inhibitors; actives 6.9% (n = 360,000); AID 588342;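 further: plate controls were vehicle for no effect and reference inhibitor for full effect; nearly all actives have a fitted effect of over 55% in size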
Target sequence (P08659 whole entry, looked up): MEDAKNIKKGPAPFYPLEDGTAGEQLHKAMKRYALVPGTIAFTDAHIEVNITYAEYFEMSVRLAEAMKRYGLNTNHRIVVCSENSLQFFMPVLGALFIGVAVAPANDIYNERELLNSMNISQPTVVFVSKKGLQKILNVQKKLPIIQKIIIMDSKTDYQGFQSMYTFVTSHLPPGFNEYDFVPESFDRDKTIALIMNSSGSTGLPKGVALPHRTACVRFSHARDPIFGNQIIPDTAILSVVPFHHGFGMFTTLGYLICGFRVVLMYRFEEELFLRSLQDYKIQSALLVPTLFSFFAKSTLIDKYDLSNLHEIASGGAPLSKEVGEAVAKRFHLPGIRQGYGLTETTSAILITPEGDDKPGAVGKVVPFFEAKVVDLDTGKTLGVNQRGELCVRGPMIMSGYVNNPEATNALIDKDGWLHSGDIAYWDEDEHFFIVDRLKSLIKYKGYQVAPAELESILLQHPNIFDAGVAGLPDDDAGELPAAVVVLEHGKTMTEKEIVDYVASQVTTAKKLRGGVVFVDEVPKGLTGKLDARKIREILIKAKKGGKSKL
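Biochemical qHTS of compounds, final roughly 60 µM downward over six points, against 10 nM purified firefly luciferase using Km concentrations of substrates (10 uM D-luciferin, 10 uM ATP) in Tris acetate pH 7.5 buffer; luminescence output.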
* hit, by the source's call; ? = inconclusive; nt = not tested or not shown; ! = a repeat was not active; [ ] = remark or other dose. The call rests on the fitted dose curve; in most records, active means well fitted curve in the direction sought with a large enough effect; inconclusive means small, poorly fitted or top-dose-only effect, or another doubt; inactive means no such curve, though single readings can be large; an effect the other way counts as inactive or inconclusive. Potency means the concentration at half of the fitted maximal effect.

SMILES | NPC1 promoter act | Rab9 prom act | SMN2 splice up | KinaseGlo FLuc | ELG1 genotoxic | FLuc counter
O=S(O)O.O=S(O)O.[Co].[NH2-].[NH2-].[NH2-].[NH2-] | nt | nt | -3%[9.22 µM] | -1%[7.66 µM] | nt | nt
Cc1ccc(C(=O)Nc2cccc(C(=O)O)c2)cc1S(=O)(=O)N1CCCCC1 | 0.79µM* | 0.4µM* | 11µM* | -12% | ? | 0.34µM*
CC(=O)Nc1ccc(Nc2ccccc2)cc1 | 2% | 2% | nt | nt | 7% | -21%
O=[N+]([O-])c1nn(-c2ccc3c(c2)OCCO3)n(O)c1=NCc1ccc(F)cc1Cl | ? | 2.8µM* | 3.5µM* | 2% | ? | ?
CC(=O)c1ccc(OCc2cc(C(=O)N3CCCCC3c3cccnc3)no2)cc1 (centres undefined) | ? | ? | nt | nt | ? | 27µM*
COC(=O)Cc1c(C)nc2nc(NCc3ccc(Br)cc3)[nH]n2c1=O | nt | nt | 5% | nt | nt | ?
COc1ccc(-n2c(=O)c3c(c4cc(OC)ccc4n3C)n(C)c2=O)cc1 | nt | nt | nt | nt | nt | -5%
Cc1ccc(NC(=O)CCC(=O)c2cccs2)cc1F | 20% | ? | nt | nt | 18% | 8.5µM*
O=C(/C=C/c1ccccc1Cl)N1CCOCC1 | 23% | 4% | nt | nt | 13% | ?
COc1ccc(C(CC(=O)Nc2ccc(OC)c(OC)c2)N2Cc3ccccc3C2=O)cc1 (centres undefined) | nt | nt | nt | nt | nt | 4%
COc1ccc(C(=O)Nc2ccc3nc(C)sc3c2)cc1OC | 18% | ? | nt | -24% | 23% | ?
Cc1ccc(-n2ncc3c(NCc4ccccc4)ncnc32)cc1 | 3.5µM* | ? | nt | nt | 4.6µM* | -19%
CCOc1ccc(OCCC(=O)OCC(=O)Nc2ccc(C)c(S(=O)(=O)N3CCCCC3)c2)cc1 | -1% | -1% | nt | nt | 0% | 11µM*
COc1ccc(C(=O)C2CCCN(Cc3cc(C)c(O)c(C)c3)C2)c(OC)c1 (centres undefined) | -9% | -7% | nt | nt | -3% | -1%
CN(C)c1ccc(C2(c3ccc(N(C)C)cc3)OC(=O)c3cc(N(C)C)ccc32)cc1 | nt | nt | -2% | nt | nt | nt
Cc1[nH]c2ccccc2c1C(=O)C(=O)NC1CC1 | ? | 1.3µM* | nt | nt | ? | 9.5µM*
CCOC(=O)c1cc(-c2ccccc2)n(CCCC(=O)Nc2cc(C)ccc2OC)c1C | nt | nt | nt | nt | nt | 3%
Cc1nc(-c2ccc(NC(=O)c3ccc(Br)o3)cc2)cs1 | 1.8µM* | 0.79µM* | nt | nt | 2.9µM* | 1.5µM*
CCC(=O)Nc1nc(C)c(-c2csc(Nc3ccccn3)n2)s1 | ? | ? | 15% | 0% | 2% | 17µM*
Cc1ccccc1NC(=O)c1c(NC(=O)C(C)Oc2cccc(Cl)c2)sc2c1CCCC2 (centres undefined) | nt | nt | -7% | nt | nt | -11%
O=c1c2c3c(sc2nc2sc(CN4CCOCC4)cn12)CCCC3 | 4.5µM* | ? | ? | -4% | ? | -5%
Nc1nnc(SCC(=O)Nc2ccc3c(c2)OCCO3)s1 | 19% | 3% | -52% | -2% | ? | 19µM*
CCCOc1cccc(-c2cc(C(=O)N/N=C/c3ccccn3)c3ccccc3n2)c1 | -2% | -13% | nt | nt | ? | 3.8µM*
CSc1ccc(/C=C2\C(=N)N3N=C(CC(=O)N4CCOCC4)SC3=NC2=O)cc1 | -1% | 0% | nt | nt | 5% | ?
O=C(Nc1nc(-c2ccc(Br)cc2)cs1)c1cccnc1 | -11% | -11% | -17% | 2% | 15% | 1%
Fc1ccc(NC(=S)N2N=CCC2c2ccccc2)cc1 (centres undefined) | 22% | 18% | 10% | -28% | 23µM* | ?
O=c1[nH]c(-c2ccncc2)nc2ccccc12 | 1% | -1% | 9% | 1% | -2% | ?
O=C(O)c1cc(N=Nc2ccc([N+](=O)[O-])cc2)ccc1O | nt | nt | 14µM*! | -3%[7.66 µM] | nt | nt
COc1cc(OC)c2c(=O)cc(-c3cccnc3)oc2c1 | -3% | 1% | nt | nt | ? | ?
